Reference: PubChem BioAssay AID540308 (The Scripps Research Institute Molecular Screening Center, 2011)
Out of some 360,000 compounds screened, about 3,500 (0.97%) were called active.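 How the source made its calls: active means activation above a per-plate cutoff, the mean activation of sample wells on that plate plus 3 SD (cut at about 8% in these data); inactive means the rest.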 Many of the other results were omitted from the sample, so actives are more common in it than they were.

target: Melanocortin receptor 4 (Homo sapiens) (UniProt P32245); experiment: MC4R agonists recruiting beta-arrestin, primary screen, cell-based, luminescence, agonist arm of biased-ligand search (AID 540308); details: U2OS MC4R beta-arrestin complementation, at 8.9 µM, active compounds read high, percent of melanotan II response, DMSO zero
Sequence (P32245 whole entry, looked up): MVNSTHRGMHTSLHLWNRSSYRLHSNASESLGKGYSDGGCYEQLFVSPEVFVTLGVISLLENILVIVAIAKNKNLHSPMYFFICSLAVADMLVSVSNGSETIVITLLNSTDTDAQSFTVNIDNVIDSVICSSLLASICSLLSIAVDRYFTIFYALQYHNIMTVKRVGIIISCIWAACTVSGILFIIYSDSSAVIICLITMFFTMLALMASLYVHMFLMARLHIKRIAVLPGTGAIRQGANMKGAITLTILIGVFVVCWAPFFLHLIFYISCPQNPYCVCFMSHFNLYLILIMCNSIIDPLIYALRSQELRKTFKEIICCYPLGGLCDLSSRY

activation, inactive:
O=C(CSc1nc2cccc(F)c2c(=O)n1-c1ccccc1)Nc1ccc2c(c1)CCC2 1.04%, CN1CCC(CN)(N2CCN(c3ccccc3)CC2)CC1 0.54%, O=C(NCCO)c1cccc(-c2cccc3nccn23)c1 -1.27%, CC(C)CNS(=O)(=O)c1ccc(CCC(=O)NCc2ccc(Cl)cc2)cc1 0.27%, CC(=O)NC(c1cccc(F)c1)c1nc(-c2cccc(F)c2)cs1 (stereo not given) 0.2%, CCCCC(=O)N(C)c1c(CC)nc2c(OCc3ccc(Cl)cc3Cl)cccn12 0.75%, Cc1cc(NS(=O)(=O)c2ccc(NC(=O)c3cccc(OC(F)F)c3)cc2)nc(C)n1 0.09%, COCCNc1ncnc2c1ncn2[C@H]1CN(CCN2CCOCC2)C[C@@H](CO)O1 -1.53%, CC1(C(=O)NS(=O)(=O)c2ccc3ccccc3c2)CCN1C(=O)C1(c2ccc(Cl)cc2)CCC1 (stereo not given) -0.24%, Cc1cc2c(=O)n(C)c(SCC(=O)c3cc4ccccc4o3)nc2s1 -0.92%, CCCC/C=C/c1cccc2nncn12 0.76%, CC(C)Oc1ccc(CN2CCC2(C)C(=O)NCc2ccc(C(F)(F)F)cc2)cc1 (stereo not given) 0.02%, CCN1CCN(CCNC(=O)c2ccc3c(c2)NC(=O)/C(=C\c2cccc(Cl)c2)S3)CC1 -0.09%, COc1ccc(-c2csc(C(O)c3cccc(Cl)c3)n2)cn1 (stereo not given) -0.23%, O=C(Nc1ccc(F)cc1)Nc1nnc([C@H]2C[C@H](O)[C@@H](CO)O2)s1 0.21%, COc1ccc(Cl)cc1C(=O)Nc1ccc(N(C)C(C)=O)cc1 0.11%, O=C(Nc1cccn(Cc2ccccc2Cl)c1=O)NC1CCCCC1 -3.02%, Cc1ccc(Cn2c(C)c(C(=O)NCc3ccccc3C(F)(F)F)sc2=O)cc1 0.28%, COc1ccccc1CNc1nc(Nc2ccccc2Cl)c2sccc2n1 0.15%, Cc1ccnc(N2C(=O)c3ccc([N+](=O)[O-])cc3C2=O)c1 -1.22%, COc1cc(NC(=O)c2[nH]cnc2C(N)=O)cc(C(=O)Nc2cccc(C(F)(F)F)c2)c1 1.84%, CCOC(=O)C1CCCN(C(=O)c2cc(-c3cccs3)oc2C)CC1 (stereo not given) 1.53%, CCOc1cc(NC(=O)Nc2ccccc2)c(OCC)cc1NC(=O)CC 0.85%, CC(C)Cc1ccc(-c2cc3nc(NCc4cccc(Cl)c4)ccn3n2)cc1 -1.5%, CC(C)c1ccc(CC(=O)N2CCC2(C)C(=O)NS(=O)(=O)c2ccc(C(C)(C)C)cc2)cc1 (stereo not given) 0.36%, CC1(C(=O)NS(=O)(=O)c2ccc(C#N)cc2)CCN1C(=O)c1ccc(C2CCCCC2)cc1 (stereo not given) -2.29%, CCN(CC(=O)Nc1c(F)cccc1F)C(=O)c1ccc(S(=O)(=O)N2CCCCC2)cc1 -2.71%, N/C(=N\OC(=O)Cc1ccccc1[N+](=O)[O-])c1ccc(Br)cc1 -1.47%, Cc1cccnc1C(NC(=O)C1CCN(Cc2ccc(Cl)c(Cl)c2)CC1)c1ccc(Cl)cc1 (stereo not given) -0.01%

activation, active:
Oc1ccccc1N1CCN(c2ncnc3sc(-c4ccccc4)cc23)CC1 14.4%, COC(=O)c1sccc1NC(=O)c1cc(OC)c(OC)c(OC)c1 10.6%, COc1ccc(Cn2cccc(NC(=O)Nc3ccc(C#N)cc3)c2=O)cc1 8.99%, CCOC(=O)c1nn(-c2ccccc2F)c2nc(Nc3ccccc3)cc(=O)n12 10.2%, CCOC(=O)c1ccc(NC(=O)c2nc[nH]c2C(=O)NCc2ccccc2)cc1 8.44%, CCOC(=O)c1c(-c2ccccc2)oc2cc(Br)c(O)c(C=O)c12 48%
